# Results filed as inconclusive are left out. The source made the active and inactive calls. The call rests on the fitted dose curve; in most records, active means well fitted curve in the direction sought with a large enough effect; inconclusive means small, poorly fitted or top-dose-only effect, or another doubt; inactive means no such curve, though single readings can be large; an effect the other way counts as inactive or inconclusive.
# Assay: BET inhibitor-based combinations targeting novel dependencies in MECOM-rearranged (r) AML: HNT-34 cell line (AID 2202234); further: nearly all actives have a fitted effect of over 35% in size;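 on viability (% of control): plate controls were vehicle wells for no effect and cell-free wells for full effect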
# Conditions: HNT-34 AML viability, CellTiter-Glo luminescence, 48 h; series mostly up to 46 µM; viability (% of control): at the top concentration
# In short: (§1)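 Normalized to DMSO and empty-well controls, the luminescence data from CellTiter-Glo after 48 hr drug exposure were fitted across 11 concentrations. Reported metrics are area under the dose-response curve and its Z-transformed form.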
# Potency means the concentration at half of the fitted maximal effect.
Compound,Potency,viability (% of control)
C[C@@]12OC(=O)[C@]1([C@@H](O)[C@@H]1C=CCCC1)NC(=O)[C@@H]2CCCl,37.2 nM (active),–
C[C@H]1CCC/C=C/C2C[C@H](O)C[C@H]2[C@H](O)/C=C/C(=O)O1 (stereo partly drawn),296 nM (active),–
C#CCN(C)[C@H](C)Cc1ccccc1,–,93.3% (inactive)

# Assay: BET inhibitor-based combinations targeting novel dependencies in MECOM-rearranged (r) AML: UCSD-AML1 cell line (AID 2202235); further: nearly all actives have a fitted effect of over 40% in size;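 on viability (% of control): plate controls were DMSO vehicle wells for no effect and blank wells for full effect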
# Conditions: UCSD-AML1 AML cells viability, CellTiter-Glo, 48 h; series mostly up to 46 µM; viability (% of control): at the top concentration
# In short: as §1
Compound,Potency,viability (% of control)
CN[C@@H]1C[C@H]2O[C@@](C)([C@@H]1OC)n1c3ccccc3c3c4c(c5c6ccccc6n2c5c31)C(=O)NC4,66.1 nM (active),–
CN(C)[C@@H]1C(=O)C(C(N)=O)=C(O)[C@@]2(O)C(=O)C3=C(O)c4c(O)cccc4[C@@](C)(O)[C@H]3[C@H](O)[C@@H]12,–,108% (inactive)
O=C(Nc1ccncc1)C(=O)c1cn(Cc2ccc(Cl)cc2)c2ccccc12,332 nM (active),–
O=C(CBr)N1CC([N+](=O)[O-])([N+](=O)[O-])C1,–,118% [at 92.2 µM] (inactive)
CO[C@H]1CCC(O[C@H]2C[C@H]([C@]3(C)CC[C@]4(C[C@H](O)[C@@H](C)[C@@H]([C@@H](C)/C=C(\C)C(=O)[C@H](C)C[C@H](C)C(=O)O)O4)O3)O[C@]3(O[C@@H]([C@H]4O[C@@](O)(CO)[C@H](C)C[C@@H]4C)C[C@@H]3C)[C@@H]2C)O[C@@H]1C (stereo partly drawn),2630 nM (active),–
COc1cc([C@@H]2c3cc4c(cc3[C@@H](O)C3COC(=O)C32)OCO4)cc(OC)c1O (stereo partly drawn),332 nM (active),–
C=C[C@H]1CN2CCC1C[C@@H]2[C@@H](O)c1ccnc2ccccc12 (stereo partly drawn),–,103% (inactive)
CC1(C)CC(O)CC(C)(C)N1O,–,112% (inactive)
C[C@@H](C1CC[C@@]2(O)C3=CC(=O)[C@@H]4C[C@@H](O)[C@@H](O)C[C@]4(C)[C@H]3CC[C@]12C)[C@H](O)CCC(C)(C)O (stereo partly drawn),–,105% (inactive)
COc1cc2cc(c1Cl)N(C)C(=O)C[C@H](OC(=O)C(C)C)[C@]1(C)O[C@@H]1[C@H](C)[C@@H]1C[C@@](O)(NC(=O)O1)[C@H](OC)/C=C/C=C(\C)C2,–,15.6% (inactive)
C[C@]12CC[C@H](O)CC1=CC[C@@H]1[C@@H]2CC[C@]2(C)C(=O)CC[C@@H]12,–,112% (inactive)
COC[C@H]1OC(=O)c2coc3c2[C@@]1(C)C1=C(C3=O)[C@@H]2CC[C@H](O)[C@@]2(C)C[C@H]1OC(C)=O,1660 nM (active),–
CC(C)C[C@H](CN)CC(=O)O,–,105% (inactive)
CN1C(=O)[C@@H](NC(=O)[C@H](CCC(F)(F)F)[C@H](CCC(F)(F)F)C(N)=O)N=C(c2ccccc2)c2ccccc21,–,106% (inactive)
C[C@@]12OC(=O)[C@]1([C@@H](O)[C@@H]1C=CCCC1)NC(=O)[C@@H]2CCCl,33.2 nM (active),–
C[C@H]1CCC/C=C/C2C[C@H](O)C[C@H]2[C@H](O)/C=C/C(=O)O1 (stereo partly drawn),209 nM (active),–
C#CCN(C)[C@H](C)Cc1ccccc1,–,106% (inactive)

# Assay: BET inhibitor-based combinations targeting novel dependencies in MECOM-rearranged (r) AML: AML-191 cell line (AID 2202236; further: nearly all actives have a fitted effect of over 35% in size;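 on viability (% of control): plate controls were vehicle wells for no effect and wells without cells for full effect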)
# Conditions: AML-191 viability, CellTiter-Glo luminescence, 48 h; series mostly up to 46 µM; viability (% of control): at the top concentration
# In short: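 Here, 11-point titrations of each agent were applied to 500 seeded cells and incubated 48 hr; CellTiter-Glo signal, scaled against DMSO and empty wells, was integrated as AUC, then Z-scored within the individual line.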
Compound,viability (% of control),Potency
CN(C)[C@@H]1C(=O)C(C(N)=O)=C(O)[C@@]2(O)C(=O)C3=C(O)c4c(O)cccc4[C@@](C)(O)[C@H]3[C@H](O)[C@@H]12,96.2% (inactive),–
O=C(Nc1ccncc1)C(=O)c1cn(Cc2ccc(Cl)cc2)c2ccccc12,–,263 nM (active)
COc1cc(C)[nH]c(=O)c1CNC(=O)c1c(C)n([C@H](C)C2CCN(CC(F)(F)F)CC2)c2ccccc12,95.7% (inactive),–
CO[C@H]1CCC(O[C@H]2C[C@H]([C@]3(C)CC[C@]4(C[C@H](O)[C@@H](C)[C@@H]([C@@H](C)/C=C(\C)C(=O)[C@H](C)C[C@H](C)C(=O)O)O4)O3)O[C@]3(O[C@@H]([C@H]4O[C@@](O)(CO)[C@H](C)C[C@@H]4C)C[C@@H]3C)[C@@H]2C)O[C@@H]1C (stereo partly drawn),–,1660 nM (active)
C=C[C@H]1CN2CCC1C[C@@H]2[C@@H](O)c1ccnc2ccccc12 (stereo partly drawn),106% (inactive),–
CC1(C)CC(O)CC(C)(C)N1O,95.7% (inactive),–
C[C@@H](C1CC[C@@]2(O)C3=CC(=O)[C@@H]4C[C@@H](O)[C@@H](O)C[C@]4(C)[C@H]3CC[C@]12C)[C@H](O)CCC(C)(C)O (stereo partly drawn),102% (inactive),–
CC1(C)CC[C@]2(NC(=O)C(C)(F)F)CC[C@]3(C)[C@H](C(=O)C=C4[C@@]5(C)C=C(C#N)C(=O)C(C)(C)[C@@H]5CC[C@]43C)[C@@H]2C1,–,1860 nM (active)
COc1cc2cc(c1Cl)N(C)C(=O)C[C@H](OC(=O)C(C)C)[C@]1(C)O[C@@H]1[C@H](C)[C@@H]1C[C@@](O)(NC(=O)O1)[C@H](OC)/C=C/C=C(\C)C2,8.31% (inactive),–
C[C@]12CC[C@H](O)CC1=CC[C@@H]1[C@@H]2CC[C@]2(C)C(=O)CC[C@@H]12,98.5% (inactive),–
C[C@]12CC[C@H]3[C@@H](CCC4=CC(=O)CC[C@@]43C)[C@H]1CC[C@H]2OC(=O)CCC1CCCC1,100% (inactive),–
N#CC(O[C@@H]1O[C@H](CO[C@@H]2O[C@H](CO)[C@@H](O)[C@H](O)[C@H]2O)[C@@H](O)[C@H](O)[C@H]1O)c1ccccc1 (stereo partly drawn),92.2% (inactive),–
COC[C@H]1OC(=O)c2coc3c2[C@@]1(C)C1=C(C3=O)[C@@H]2CC[C@H](O)[C@@]2(C)C[C@H]1OC(C)=O,–,7420 nM (active)
CC(C)C[C@H](CN)CC(=O)O,109% (inactive),–
CN1C(=O)[C@@H](NC(=O)[C@H](CCC(F)(F)F)[C@H](CCC(F)(F)F)C(N)=O)N=C(c2ccccc2)c2ccccc21,111% (inactive),–
C[C@@]12OC(=O)[C@]1([C@@H](O)[C@@H]1C=CCCC1)NC(=O)[C@@H]2CCCl,–,26.3 nM (active)
C[C@H]1CCC/C=C/C2C[C@H](O)C[C@H]2[C@H](O)/C=C/C(=O)O1 (stereo partly drawn),–,332 nM (active)
C#CCN(C)[C@H](C)Cc1ccccc1,91.7% (inactive),–

# Source: PubChem BioAssay (NCATS)
